A selection: hits, their analogues and other compounds. The true share with any hit is near 4.1%.
DAX1 inh-1 – inhibits human nuclear receptor DAX1; 0.99% of 340,000 active; HEK293 Gal4-DAX1 luciferase reporter, luminescence; AID 504766; inhibition, % at 6.75 µM;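 active means inhibition above the mean over all tested compounds plus 3 SD, cut at about 4.2% in these data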;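 further: 0% = DAX1-transfected cells with DMSO and 100% = empty-vector control cells with DMSO; inhibition shows as a rise in luminescence from relieved DAX1 repression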
Target sequence (P51843 207-470 limits assumed): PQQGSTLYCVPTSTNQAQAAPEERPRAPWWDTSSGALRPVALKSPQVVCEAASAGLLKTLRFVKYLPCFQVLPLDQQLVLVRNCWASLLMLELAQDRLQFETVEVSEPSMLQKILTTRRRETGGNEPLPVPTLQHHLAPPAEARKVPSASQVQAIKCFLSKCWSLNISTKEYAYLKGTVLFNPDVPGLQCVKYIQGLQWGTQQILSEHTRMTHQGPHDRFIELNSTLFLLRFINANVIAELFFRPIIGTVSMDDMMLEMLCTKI
ssDAF-12 act – activators of S. stercoralis DAF-12 nuclear receptor. HEK293 ssDAF-12/GRIP1 lit1-tk-luc reporter, luminescence; % of 3 µM dafachronic acid response. activation, % at 6.8 µM. 1% of 370,000 active. AID 652126;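 active means activation above the mean over all tested compounds plus 3 SD, cut at about 0.9% in these data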;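 further: 0% = DMSO-only wells and 100% = 3 µM delta7-dafachronic acid wells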
hgDAF12 agonist – activates the H. glycines DAF-12 receptor ligand-binding domain; HEK293 GAL4-hgDAF12 UAS-luciferase reporter, agonist luminescence; normalized to butyrate control; activation, % at 6.8 µM; 1.8% of 370,000 active; AID 687014;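 active means activation above a cutoff set at the mean of all screened compounds plus 3 SD, cut at about 10% in these data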;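 further: 0% = DMSO wells and 100% = sodium butyrate wells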
hcDAF12 agonist – activators of H. contortus DAF-12 nuclear receptor | HEK293 hcDAF-12 lit1-tk-luc reporter, luminescence; 0% DMSO, 100% Δ7-dafachronic acid | activation, % at 6.8 µM | 1.4% of 370,000 active | AID 652067;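 active means activation above the mean of all tested compounds plus 3 SD, cut at about 5.5% in these data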;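 further: 100% = response to 3 µM Δ7-dafachronic acid high control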
DAX1 inh-2 – blocks DAX1 repression of SF-1 activated StAR promoter; HEK293T StAR-luciferase reporter, SF-1/DAX-1 repression relief; inhibition, % at 6.8 µM; 1.1% of 370,000 active;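 active means inhibition above the mean over all tested compounds plus 3 SD, cut at about 3.6% in these data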;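 further: 0% = DAX-1 cells with DMSO and 100% = cells lacking DAX-1 with DMSO; higher inhibition means more luminescence from relief of DAX-1 repression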
An asterisk follows results filed as active; x = no result shown.

SMILES	DAX1 inh-1	ssDAF-12 act	hgDAF12 agonist	hcDAF12 agonist	DAX1 inh-2
Cc1cccc(NC(=O)[C@H]2CC(=O)O[C@@H]2c2ccccc2)c1C	x	-2	2	1	-1
Cc1cc(C)cc(-c2nc(-c3ccncc3)no2)c1	1	-1	3	3	1
Cc1ccnc(NC(=O)Cn2cc([N+](=O)[O-])cn2)c1	2	-1	11*	4	4
COCCNC(=O)/C(C#N)=C/c1ccc(OCc2ccc(F)cc2)cc1	0	-2	13*	2	-1
COc1ccc(S[C@]2(C(=O)N3CCOCC3)CC(=O)N(C(=O)C3CC3)[C@@H]2c2ccc(OC)cc2)cc1	x	-2	3	0	-2
Cc1ccc(NC(=O)C2COc3ccccc3O2)cc1C (configuration not stated)	4.9*	x	x	x	x
COc1ccc2nc(NC(=O)c3ccccc3[N+](=O)[O-])sc2c1	4.4*	-1	1	2	0
COc1ccccc1NS(=O)(=O)c1cc(C(=O)NCC(c2cccs2)N2CCOCC2)ccc1C (configuration not stated)	0	-1	0	2	0
COCCn1c(C)cc(/C=C(\C#N)C(=O)OCC(=O)Nc2ccc(S(N)(=O)=O)cc2)c1C	5.0*	0	8	6.4*	-1
CC(=O)N[C@@H]1C[C@@H]2O[C@H](CO)CC[C@@H]2O[C@@H]1CCc1ccc(C#CC2(O)CCCC2)cc1	x	-2	3	-1	0
CCCC#Cc1ccc(CC[C@H]2O[C@H]3CC[C@H](CO)O[C@H]3C[C@H]2NC(=O)CN2CCOCC2)cc1	x	-2	-5	-4	-1
Cc1ccc(C(=O)Nc2nc3ccc(S(C)(=O)=O)cc3s2)o1	1	-1	12*	2	0
CC(C)Sc1ccc(C(=O)Nc2ccc(F)cc2F)cn1	2	-1	12*	1	1
CC(=O)c1cccc(NC(=O)C2CCN(C(=O)c3ccc([N+](=O)[O-])cc3)CC2)c1	1	2.3*	4	4	0
Cc1ccc2c(c1)N(CC(=O)NCCc1c[nH]c3ccccc13)C(=O)CO2	1	0.9*	1	2	-1
O=P(c1ccccc1)(c1ccccc1)C(c1ccccn1)P(=O)(c1ccccc1)c1ccccc1	x	-1	-2	-1	0
CCCCc1cc(=O)oc2c(CN(C)C)c(O)c(Cl)cc12	0	1.3*	-1	-1	-1
CN1CCN(CCCNC(=O)c2ccc(CS(=O)(=O)c3ccc(Br)cc3)o2)CC1	4.3*	-1	1	-3	-1
CN(C)CCNc1oc(-c2ccccc2F)nc1C#N	5.9*	-2	0	0	-1
Cn1c(O)c(C2=c3ccccc3=NC2=O)[nH]c1=S	1	1.2*	1	5	0
O=C(N/N=C/c1ccc(Br)s1)c1ccco1	1	-1	8	1	0
O=C(O)c1ccc(-c2nc(-c3ccc(Cl)cc3)cs2)cc1	4	0	13*	5.8*	3
O=C(Nc1ccc(F)cc1)OCc1cn(Cc2cc(F)cc(F)c2)nn1	x	-1	-1	-3	-1
CC(=O)c1c(C)[nH]c(C(=O)NCCc2ccccc2)c1C	3	0	9	3	3
COc1ccc(S(=O)(=O)Nc2ccc(Cl)cn2)cc1	3	-1	-4	-3	-1
SMILES	DAX1 inh-1	ssDAF-12 act	hgDAF12 agonist	hcDAF12 agonist	DAX1 inh-2
COc1ccccc1C(=O)Nc1ccnn1C1CCN(C(=O)c2ccoc2C)CC1	0	-1	2	0	-1
O=C(C1CCCN1S(=O)(=O)c1ccc([N+](=O)[O-])cc1)N1CCN(c2ccccc2)CC1 (configuration not stated)	x	0	2	-4	1
COc1cc(OCc2ccccc2)c(OC)c(OCc2ccccc2)c1	2	-1	0	0	-1
CC1CC(C)CN(CCCNC(=O)CN2C(=O)c3cccnc3Oc3ccc(Cl)cc32)C1 (configuration not stated)	0	-1	1	0	0
COc1ccccc1C(=O)Nc1ccc(Br)c2cccnc12	0	-1	2	-2	0
CC(C)(C)c1ccc(C(=O)N2CCCC2)s1	5.8*	0	2	0	1
Cc1cccn2cc(-c3ccc(S(=O)(=O)N4CCCCC4)cc3)nc12	-1	-1	4	-1	-1
COc1ccc(NC(=O)C/C(C)=N/NC(=O)c2cccs2)c([N+](=O)[O-])c1	3	0	11*	5	2
COc1cc(/C=C/c2nc3ccccc3c(=O)[nH]2)ccc1OC(F)F	4	-1	6	2	1
Cc1ccc(Cc2c(-c3cccc(Br)c3)nc3ccc(C)cn23)cc1	x	1	12*	4	3
CN(C)c1ccc(-c2nc3ncc(Cl)cc3[nH]2)cc1	x	-1	0	-2	0
COc1ccc(CCNC(=O)CN2C(=O)C(=O)N(C3CCCC3)C2=O)cc1OC	0	1.3*	1	0	1
C#CCn1c(C)cc(C)c(S(=O)(=O)c2ccccc2)c1=O	3	-1	11*	2	3
Cc1csc(NC(=O)/C=C/c2ccc3c(c2)OCO3)n1	-2	1.1*	15*	4	4.6*
O=S1(=O)c2ccc(N3CCCC3)cc2Oc2ccccc2CN1Cc1cn(Cc2ccc(C(F)(F)F)cc2)nn1	x	-1	-3	-1	-1
COc1ccc(O)c(C(=O)c2cnn(-c3ccccc3)c2)c1	0	0	5	4	1
CC1=NN(C(N)=S)C(=O)C1N=Nc1cccc(Cl)c1 (configuration not stated)	1	1	7	6.1*	1
O=C(NCC1CCCO1)c1nn2c(C(F)(F)F)cc(-c3cccs3)nc2c1Cl (configuration not stated)	-1	0.9*	-2	0	0
Cc1ccc(-n2c(SCC(=O)Nc3ccc(S(=O)(=O)Nc4cc(C)nc(C)n4)cc3)nnc2-c2ccncc2)cc1	x	-2	3	-1	0
Cc1cccc(-n2nnc(C(=O)Nc3ccc(F)cc3)c2N)c1	1	0	12*	3	2
CC1=NN(C(N)=S)C(=O)C1N=Nc1ccc(S(N)(=O)=O)cc1 (configuration not stated)	1	-2	-3	-1	-1
Cc1nn(C)cc1S(=O)(=O)Nc1ccccc1Br	0	0	0	1	2
NC(=O)Nc1cccc2ccccc12	1	1.7*	-1	3	1
COc1ccc(/C(C)=N/Nc2nc3ccccc3nc2C)cc1	4	1.1*	3	5.8*	0
CCOc1ccc2nc(NS(=O)(=O)Cc3ccccc3)sc2c1	10*	0	3	1	-1
COc1ccc(C)c2sc(N(CCCN(C)C)C(=O)c3ccc4c(c3)OCCO4)nc12	-1	-1	-1	0	1
CC(NC(=O)c1ccc2ccccc2n1)c1ccccc1 (configuration not stated)	5.4*	-1	-1	0	-1
